Results filed as inconclusive are left out. Unmarked numbers belong to inactive results. Calls of active or inactive are those of the source. Calls come from the whole dose curve; as a rule, active = well fitted curve in the direction sought with a large enough effect; inconclusive = small, poorly fitted or top-dose-only effect, or another doubt; inactive = no such curve, though single readings can be large; an effect the other way counts as inactive or inconclusive.
Experiments:
[1] = biological target: Calcium and integrin-binding protein 1 (Homo sapiens) (UniProt Q99828); assay: Primary qHTS for Identification of Calcium Integrin Binding Protein 1 (CIB1) Competitor (AID 1508620);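 note: GST tagged CIB1 binding a fluorescein labelled alphaIIb integrin peptide tracer; top concentration of the series differs between compounds; % is set by controls: 0 for no effect and ±100 for the full control effect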
Outline: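 Fluorescence polarization competition: CIB1-GST (1 uM final) preincubated with compound 15 min at room temperature, then FITC-labeled alphaIIb peptide (100 nM final) added for another 15 min. Polarization read at Ex 480/Em 540.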

[2] = Primary qHTS for inhibitors of nuclear receptor binding SET domain protein 2 (NSD2) in an isogenic RCH-ACV NSD2 p.E1099K mutant (9B) (AID 1645876); note: nearly all actives have a fitted effect of over 70% in size; note: potency is the fitted concentration of half-maximal effect
[3] = Primary qHTS for inhibitors of nuclear receptor binding SET domain protein 2 (NSD2) in an RCH-ACV wild type WT cells (2C) (AID 1645877); note: potency is the fitted concentration of half-maximal effect; nearly all actives have a fitted effect of over 70% in size

Sequence of Calcium and integrin-binding protein 1 (Homo sapiens) (Q99828 whole entry, looked up): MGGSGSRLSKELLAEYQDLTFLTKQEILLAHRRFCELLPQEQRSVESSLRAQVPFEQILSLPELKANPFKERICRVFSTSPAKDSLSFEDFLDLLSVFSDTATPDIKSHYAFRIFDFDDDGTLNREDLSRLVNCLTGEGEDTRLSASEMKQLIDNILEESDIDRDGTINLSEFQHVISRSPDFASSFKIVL

Which Potency [1] does the source give for `COC1C(OC(=O)/C=C/C=C/C=C/C=C/C(=O)O)CCC2(CO2)C1C1(C)OC1CC=C(C)C` (stereo not drawn) here?
Its Potency is “inactive”.

And the Potency [2]?
Its Potency is “inactive”.

With `Cc1cc2c(F)c(Oc3ncnn4cc(OCC(C)OC(=O)C(C)N)c(C)c34)ccc2[nH]1` (stereo not drawn) as the molecule, how does the Potency [1] read?
Its Potency is “inactive”.

What about the Potency [2] of the same molecule?
Its Potency is 9.34 µM (active).

For `C=C[C@H](/C=C\c1ccc(O)cc1)c1ccc(O)cc1`, which Potency [1] is on record?
The Potency was “inactive”.

What about the Potency [2] of the same molecule?
The Potency was 16.3 µM (active).

With `CC(=O)N[C@H]1[C@H](O[C@H]2CC[C@@]3(C)C(CC[C@]4(C)C3CC=C3C5CC(C)(C)CC[C@]5(C(=O)O)C(O)C[C@]34C)C2(C)C)O[C@H](CO[C@@H]2O[C@H](C)[C@H](O)[C@H](O)[C@H]2O[C@@H]2OC[C@@H](O)[C@H](O)[C@H]2O)[C@@H](O)[C@@H]1O` (stereo partly drawn) as the molecule, how does the Potency [1] read?
Its Potency is “inactive”.

And the Potency [2]?
The Potency was 2.45 µM (active).

What does the source list for `Cc1sc2c(c1C)C(c1ccc(Cl)cc1)=N[C@H](CC(=O)NCCCCNC(=O)COc1cccc3c1C(=O)N([C@H]1CCC(=O)NC1=O)C3=O)c1nnc(C)n1-2`?
Potency [1]: inactive; Potency [2]: 0.23 µM (active)

Which activity change, negative = inhibition [1] does the source give for `C/C=C(/C)C(=O)O[C@H]1[C@H](OC(=O)/C(C)=C\C)[C@@]23C(CC1(C)C)[C@]1(CCC4[C@@]5(C)CC[C@H](O[C@@H]6O[C@H](C(=O)O)[C@@H](O)[C@H](O[C@@H]7O[C@H](CO)[C@H](O)[C@H](O)[C@H]7O[C@@H]7O[C@@H](C)[C@H](O)[C@@H](O)[C@H]7O[C@@H]7OC[C@@H](O)[C@H](O)[C@H]7O)[C@H]6O[C@@H]6O[C@H](CO)[C@H](O)[C@H](O)[C@H]6O)C(C)(C)C5CC[C@@]4(C)[C@]1(C)C[C@H]2O)O[C@H]3O` (stereo partly drawn) here?
The activity change, negative = inhibition was -2.7% [at 12.4 µM].

What about the Potency [2] of the same molecule?
The Potency was 1.22 µM (active).

And the Potency [3]?
The Potency was 2.18 µM (active).

From PubChem BioAssay (NCATS)
